Only a sample is shown.
aSyn UTR act – Activators working through SNCA 5'UTR binding (MLPCN); activity score, % (tested at 7.5 µM), hits read low; alpha-synuclein 5'UTR reporter, activators screen; 300,000 tested, 7.1% active; in the data active means activity score below about -60%
Numbers without * were called inactive.

SMILES	aSyn UTR act
N#CC1=C(SCC(=O)c2ccc(Cl)cc2)NC2=C(C(=O)CCC2)C1c1ccco1 (centres undefined)	-173.1*
CC1(C)C(=O)Nc2ccccc2N1C(=O)Cn1ncc(Cl)c(Cl)c1=O	-167.1*
O=C(Nc1nc2ccc(Cl)cc2s1)c1cccc(N2C(=O)CCC2=O)c1	-78.1*
CCN1CCC2(CC1)Oc1c(OC)cccc1C1CC(c3cccnc3)=NN12 (centres undefined)	-127.8*
COc1cccc(N=Nc2c(C)[nH]n(-c3ccccc3)c2=O)c1	-145.1*
Cc1nc2sc(C(=O)Nc3ccccc3)c(N)c2c(C)c1[N+](=O)[O-]	-78.5*
C/C(=N\Nc1cccc([N+](=O)[O-])c1)c1cc2ccccc2o1	-165.5*
Cc1cc(NC(=O)c2ccc([N+](=O)[O-])o2)ccc1NC(=O)c1ccco1	-110.4*
CS(=O)c1ccccc1-c1nc(-c2ccc(Cl)cc2)no1 (centres undefined)	-143.1*
CC(=O)N/N=C/c1ccccc1OCCOc1cccc(C)c1	-76.4*
Cc1ccc(NC(=S)Nc2cccc3ccccc23)cc1F	-85.6*
COCCNC(=O)C(=O)Nc1ccc(Br)cc1	-102.7*
CC(C)(C)c1ccc(OCc2cnc(Cl)s2)cc1	-105.2*
COc1cc(OC)cc(C(=O)O/N=C(\N)c2ccncc2)c1	-67.8*
O=C(NCc1ccccn1)Nc1ccc2c(c1)OCO2	-91.9*
Cc1ccc(-c2csc(NC(=O)c3ccno3)n2)cc1	-128.1*
O=C(CC1Sc2ccccc2NC1=O)c1ccc(Br)cc1 (centres undefined)	-218.0*
O=C(CCCc1c[nH]c2ccccc12)N1CCCCCC1	-72.7*
O=C(/C=C/Nc1ccc(F)c(F)c1)c1cccs1	-374.4*
Cc1cc(NC(=O)c2ccc(Cl)cc2)no1	-106.8*
CCOC(=O)c1cn2nc(SCc3ccccc3)nc2nc1C	-105.3*
CC(NC(=O)c1cc(COc2ccccc2)on1)c1nccs1 (centres undefined)	-169.1*
COc1cc(OC)cc(-c2nc3ccccc3s2)c1	-286.3*
Cc1ccccc1/C(N)=N/OC(=O)c1ccc(F)cc1	-176.8*
N#Cc1cc2c(N)c(C(=O)Nc3ccccc3)sc2nc1N	-124.4*
SMILES	aSyn UTR act
COc1cc(-c2noc(C)c2/C=C/c2cccc([N+](=O)[O-])c2)cc(OC)c1OC	69.2
N#CCc1ccc(C(=O)c2ccccc2)s1	-69.6*
Nc1nc(Nc2ccccc2)nc2ccccc12	-82.4*
CNc1sc(C(=O)c2cccs2)c(N)c1-c1nc2ccccc2s1	-157.1*
COc1cc(/C=N/OCC(=O)Nc2cc(C)cc(C)c2)ccc1OCc1ccc(Cl)cc1	-128.2*
CCOC(=O)N1CCc2c(sc(NC(=O)C3COc4ccccc4O3)c2C(N)=O)C1 (centres undefined)	-108.9*
COc1ccc(Nc2nc(N3CCCC3)nc3ccccc23)c(OC)c1	-80.8*
COc1ccc(Cc2nc(-c3ccncc3)no2)cc1	-79.4*
CCCC1c2ccc(C)n2CCN1C(=O)Nc1ccccc1Cl (centres undefined)	-120.3*
CCc1ccc2nc(N(CCCN(C)C)C(=O)c3ccc(S(=O)(=O)N(C)C4CCCCC4)cc3)sc2c1	55.0
CC(C)OCCCNc1ncnc2c1[nH]c1ccccc12	-178.4*
Cc1[nH]n(-c2ccccc2)c(=O)c1N=Nc1ccc2c(c1)OCO2	-214.5*
Cc1cc(C)nc(Sc2ncnc3c2oc2ccccc23)n1	-64.4*
CC(C)(C)c1ccc(C(=O)Nc2cccc([N+](=O)[O-])c2)cc1	-193.2*
O=C(Nc1ccc2oc(-c3ccncc3)nc2c1)c1cccs1	-113.6*
Cc1ccc(-c2cc(C(=O)NCc3ccco3)no2)cc1	-154.0*
CN(C)c1ccc(/C=N/NC(=O)c2cc(-c3ccc4c(c3)OCO4)n[nH]2)cc1	-137.0*
Cc1ccc(C(=O)Nc2ccc3c(c2)OCCO3)cc1	89.0
CCOC(=O)c1ccccc1NC1c2ccccc2C(=O)N1c1ccc(C)cn1 (centres undefined)	-85.3*
CC(=O)c1cccc(NC(=O)c2cc3nc(C)cc(C)n3n2)c1	-138.5*
CCNc1nc(Oc2ccc(C#N)cc2)cc(C(F)(F)F)n1	58.9
O/C(=C\c1nc2ccccc2[nH]1)c1cccs1	-199.7*
COc1cc2cc3c(N)c(C(=O)NCc4ccco4)sc3nc2cc1OC	-284.2*
O=C(Nc1ccccc1)c1ccc(OC(=O)c2cc3ccccc3o2)cc1	-83.9*
CC(C)(C)C(=O)NC(=S)Nc1cccc(C(=O)O)c1	-160.7*
SMILES	aSyn UTR act
O=C(Oc1ccccc1C(=O)Nc1ccccc1)c1ccc(Br)c([N+](=O)[O-])c1	-120.6*
O=C(NCCC1=CCCCC1)c1ccc(CN2CCOCC2)cc1	-72.7*
C=CCn1c(C)cc(C(=O)COc2nncc3ccccc23)c1C	-122.6*
COc1ccc(C(=O)N=c2sc3c(C)ccc(OC)c3n2C)cc1OC	-294.8*
c1ccc2c(c1)NC1(CCCC1)n1c-2nc2ccccc21	-141.5*
Cc1ccc(C)c(NC(=O)N2CCc3ccccc3C2)c1	-66.9*
Cc1ccc2[nH]cc(/C=C/c3cc[n+](C)cc3)c2c1	64.5
CNc1nc(N2CCc3ccccc32)ncc1F	-108.7*
CC(C)CC(=O)Nc1ccc2oc(-c3cccnc3)nc2c1	-120.1*
NC(=O)c1c(NC(=O)c2ccccc2)sc2c1CCc1ccccc1-2	-211.0*
COc1ccc(COC(=O)N/N=C/c2cccs2)cc1	-66.2*
Cc1sc2ncn(/N=C/c3ccco3)c(=O)c2c1C	-67.2*
CN(C)c1ccc(CNc2ccc3c(c2)ncn3C(C)(C)C)cc1	-61.6*
CCc1ccc2oc(-c3cc(N=Cc4cccc(OC)c4O)ccc3O)nc2c1	-146.0*
O=C(Nc1nncs1)c1cc2c(s1)CCC2	-131.5*
COc1ccc(CCCC(=O)N/N=C/c2cccc(OC)c2O)cc1C	74.1
CC(C)c1ccc(CNc2ccc3c(c2)ncn3C)cc1	-205.8*
COc1ccc(Cn2c(C3CC3)nc3ccc(NC(C)=O)cc3c2=O)cc1	-120.6*
CC(NC(=O)c1ccc([N+](=O)[O-])o1)C12CC3CC(CC(C3)C1)C2 (centres undefined)	-168.0*
COc1cccc(/C=C/C(=O)OC(C)C(=O)Nc2c(C)n(C)n(-c3ccccc3)c2=O)c1 (centres undefined)	-111.7*
O=C(Nc1nc(-c2cccc3ccccc23)cs1)c1ccc2c(c1)S(=O)(=O)c1ccccc1C2=O	-142.8*
CC(=O)c1sc(NC(=O)c2ccc(F)cc2)nc1-c1ccccc1	-95.0*
Cc1ccc(/C=C/C(=O)NCc2cccs2)c(C)c1	-131.9*
N#Cc1ccsc1NC(=O)COc1ccc(-c2nnco2)cc1	-95.8*
O=C(NC(=S)Nc1nc2c(s1)CCCC2)c1ccccc1	-344.8*
SMILES	aSyn UTR act
CC(=O)c1ccc(OCc2cc(C(=O)NCCn3nc(C)cc3C)no2)cc1	-68.5*
Clc1ccc(-c2nsc(N3CCOCC3)n2)c(Cl)c1	-125.7*
Brc1ccccc1C1=Nn2c(nnc2-c2ccccc2)SC1	57.5
CC(OC(=O)CNC(=O)c1ccccc1F)C(=O)Nc1nc(-c2ccccc2)cs1 (centres undefined)	-104.2*
CCSc1nn2c(=O)c3ccccc3nc2s1	-120.4*
Cc1ccc(C(=O)NCC(=O)Nc2cc(C)ccn2)cc1	-65.8*
Brc1ccc(-c2nc3ccccc3s2)s1	-114.5*
CN(C)/C=N/c1sc2c(c1C#N)CCCCC2	-124.0*
CC1(C(=O)OCc2cc(=O)n3cc(Br)ccc3n2)CC1(Cl)Cl (centres undefined)	-140.0*
CCOC(=O)CC(=O)CSc1nc2c(cc1C#N)CCCCC2	-138.0*
Brc1ccc(-c2cn3c(n2)SCC3)cc1	-179.1*

Screening results: PubChem, Broad Institute
